Drawing on PubChem BioAssay (NCATS), this text covers outcome and Potency for nine compounds.

Inconclusive results are not listed. Calls of active or inactive are those of the source. Calls follow the shape of the dose curve; as a rule, active = well fitted curve in the direction sought with a large enough effect; inconclusive = small, poorly fitted or top-dose-only effect, or another doubt; inactive = no such curve, though single readings can be large; an effect the other way counts as inactive or inconclusive.

For experiment [1], the target named is Metallo-beta-lactamase type 2 (Klebsiella pneumoniae) (UniProt C7C422). In words: qHTS to identify inhibitors of the New Delhi Metallo-beta-lactamase (NDM): assay validation screen against the NCATS LOPAC Collection (AID 1794843). Conditions: NDM-1 enzyme, nitrocefin hydrolysis, absorbance 485 nm; series mostly up to 38.4 µM. In short, it runs like this: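 Absorbance at 485 nm from nitrocefin turnover (50 uM solution added), read at plateau, gives the read-out. Compounds in DMSO were incubated first with 2 nM final NDM-1 in pH 7.0 HEPES buffer containing 1 uM ZnSO4 and 0.01% Tween20.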

For experiment [2], the target named is Glutathione peroxidase 1 (Homo sapiens) (UniProt P07203). The experiment is described as follows: Primary qHTS Assay for Inhibitors of Recombinant Selenoprotein Glutathione Peroxidase 1 (GPX1) (AID 1845191). Also: nearly all actives have a fitted effect of over 65% in size. Conditions: recombinant GPX1, GR-coupled NADPH fluorescence, 15 min; series mostly up to 48.8 µM. The procedure, abridged:
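GPX1 10 nM, GR 100 nM, GSH 1 mM, NADPH 0.5 mM, CHP 0.5 mM (final). 30-min cpd preincubation, RT. Ex340/Em450 read t=0, t=15 min.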

Experiment [3] addresses Phospholipid hydroperoxide glutathione peroxidase GPX4 (Homo sapiens) (UniProt P36969). The experiment is described as follows: Primary qHTS Assay for Inhibitors of Recombinant Selenoprotein Glutathione Peroxidase 4 (GPX4) (AID 1845192). Also: nearly all actives have a fitted effect of over 65% in size. As to conditions: recombinant GPX4, GR-coupled NADPH fluorescence, 15 min; series mostly up to 50 µM. The procedure, abridged: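 qHTS, GR-coupled: GPX4 200 nM + cpd 30 min RT → GSH 1 mM, NADPH 0.5 mM, GR 100 nM → CHP 0.5 mM start; fluor 340/450 at t0 and t15 min; no-enzyme wells as control.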
Background: qHTS replaces the single test concentration by a dilution series.

Experiment [4] can be described thus: Quantitative High-Throughput drug screen in 47 multiple myeloma cell lines against the NCATS MIPE library collection: FR4_PLB cell viability assay (AID 1918924; also: nearly all actives have a fitted effect of over 35% in size; also: potency is read from the fitted curve at half-maximal effect). Conditions: FR4_PLB myeloma cells viability, CellTiter-Glo ATP, 48 h; series mostly up to 45.8 µM. In short, it runs like this: (§1)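 qHTS of the MIPE 4.0 collection: 500 myeloma cells/well, 48 h drug exposure at 37C in 5% CO2, then CellTiter-Glo for 5 min at room temperature before luminescence reading.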
Background: ATP-based viability assays read luminescence as a measure of living cells.

Experiment [5] in a line: Quantitative High-Throughput drug screen in 47 multiple myeloma cell lines against the NCATS MIPE library collection: Delta47_JCRB cell viability assay (AID 1918925; also: nearly all actives have a fitted effect of over 45% in size; also: potency is read from the fitted curve at half-maximal effect). Conditions: Delta47 myeloma viability, CellTiter-Glo ATP, 48 h; series mostly up to 45.8 µM. In short, it runs like this: (§2)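 Primary qHTS used for cherry-picking: cells at 500/well, library compounds for 48 h (37C, 5% CO2), luminescent ATP assay.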

The nature of experiment [6]: Quantitative High-Throughput drug screen in 47 multiple myeloma cell lines against the NCATS MIPE library collection: EJM_DSMZ cell viability assay (AID 1918926; also: nearly all actives have a fitted effect of over 30% in size). As to conditions: EJM myeloma cell viability, CellTiter-Glo ATP, 48 h; series mostly up to 45.8 µM. The procedure, abridged:
as §2

The nature of experiment [7]: Quantitative High-Throughput drug screen in 47 multiple myeloma cell lines against the NCATS MIPE library collection: AMO1_DSMZ cell viability assay (AID 1918927; also: nearly all actives have a fitted effect of over 30% in size; also: potency is read from the fitted curve at half-maximal effect). Conditions: AMO1 myeloma cells viability, CellTiter-Glo ATP luminescence, 48 h; series mostly up to 45.8 µM. In short, it runs like this: as §2
The nature of experiment [8]: Quantitative High-Throughput drug screen in 47 multiple myeloma cell lines against the NCATS MIPE library collection: ARP1_JJKsccF8 cell viability assay (AID 1918928; also: nearly all actives have a fitted effect of over 40% in size; also: potency is read from the fitted curve at half-maximal effect). Conditions: ARP1 myeloma cells viability, CellTiter-Glo ATP, 48 h; series mostly up to 45.8 µM. In short, it runs like this: (§3)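 CellTiter-Glo luminescence after 48 h exposure gives viability, scaled between DMSO-only (100%) and media-only (0%) controls. Library compounds are pinned onto 500 myeloma cells per well, incubated at 37C with 5% CO2.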

Experiment [9] can be described thus: Quantitative High-Throughput drug screen in 47 multiple myeloma cell lines against the NCATS MIPE library collection: ARD_JJKsccE7 cell viability assay (AID 1918929). As to conditions: ARD myeloma cell line viability, CellTiter-Glo, 48 h; series mostly up to 45.8 µM. The procedure, abridged:
as §2

A short description of experiment [10]: Quantitative High-Throughput drug screen in 47 multiple myeloma cell lines against the NCATS MIPE library collection: Karpas620_DSMZ cell viability assay (AID 1918959). Also: nearly all actives have a fitted effect of over 30% in size. Also: potency is read from the fitted curve at half-maximal effect. Conditions: Karpas620 myeloma viability, CellTiter-Glo ATP luminescence, 48 h; series mostly up to 45.8 µM. In short, it runs like this: as §1
The nature of experiment [11]: Quantitative High-Throughput drug screen in 47 multiple myeloma cell lines against the NCATS MIPE library collection: KMM1_JCRB cell viability assay (AID 1918960). Also: nearly all actives have a fitted effect of over 30% in size. Also: potency is read from the fitted curve at half-maximal effect. Conditions: KMM1 myeloma viability, CellTiter-Glo ATP luminescence, 48 h; series mostly up to 45.8 µM. The procedure, abridged: as §3
Experiment [12] can be described thus: Quantitative High-Throughput drug screen in 47 multiple myeloma cell lines against the NCATS MIPE library collection: KHM11_PLB cell viability assay (AID 1918962). Also: nearly all actives have a fitted effect of over 35% in size. Also: potency is read from the fitted curve at half-maximal effect. As to conditions: KHM11 myeloma cell viability, CellTiter-Glo ATP luminescence, 48 h; series mostly up to 45.8 µM. The procedure, abridged: as §1
Experiment [13] in a line: Quantitative High-Throughput drug screen in 47 multiple myeloma cell lines against the NCATS MIPE library collection: Karpas417_ECACC cell viability assay (AID 1918961). Also: potency is read from the fitted curve at half-maximal effect. Conditions: Karpas417 myeloma viability, CellTiter-Glo ATP luminescence, 48 h; viability (% of DMSO): at 45.8 µM (top of the series). In short, it runs like this:
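Luminescent ATP measurement with CellTiter-Glo gives viability, scaled between DMSO-only wells (100%) and media-only wells (0%). Cells, 500 per well, faced library compounds for 48 hours at 37C.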

The target in experiment [14] is Luciferin 4-monooxygenase (Photinus pyralis) (UniProt P08659). In words: Primary firefly luciferase (FLuc) qHTS assay for identification of artifact compounds. (AID 1845220). Also: nearly all actives have a fitted effect of over 60% in size. Conditions: purified firefly luciferase, luminescence, 5 min; series mostly up to 54.1 µM. In short, it runs like this: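 In this counter-screen for luciferase artifacts, test compounds met substrate (10 uM each luciferin and ATP) before 10 nM enzyme started the reaction. Light output was measured 5 min later.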

Experiment [15] is described as follows: Primary fluorescence-based thiol-reactive (MSTI) qHTS assay for identification of artifact compounds. (AID 1845221).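 Also: thiol-reactive compounds lower the probe fluorescence signal; nearly all actives have a fitted effect of over 65% in size.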 Conditions: MSTI thiol-reactivity probe, 1 h; series mostly up to 53.8 µM. The procedure, abridged: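 A multi-concentration qHTS design tested compounds against 4 uM MSTI, pH 7.4 phosphate-buffered saline. Plates were protected from light for 1 h at room temperature before imaging fluorescence.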

For experiment [16], the system named is Nanoluciferase (engineered Oplophorus gracilirostris luciferase). In words: Primary Nanoluciferase (NLuc) qHTS assay for identification of artifact compounds. (AID 1845222).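 Also: NLuc secreted into diluted conditioned medium of S16 cells.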 As to conditions: NLuc-conditioned medium, Nano-Glo luminescence, 5 min; series mostly up to 54.1 µM. In short, it runs like this:
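Using secreted nanoluciferase in S16 culture medium (0.22 um filtered, 1:55 dilution), compounds were preincubated 15 min at RT. Signal was generated with Nano-Glo reagent (1:100) over 5 min.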

Experiment [17] is described as follows: Primary redox qHTS assay for identification of artifact compounds. (AID 1845223). Conditions: Amplex Red/HRP redox cycling with DTT, fluorescence; series mostly up to 53.8 µM. The procedure, abridged:
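Redox-cycling detection via DTT (250 uM final) oxidation coupled to Amplex Red (25 uM)/HRP (250 mU/mL) in HBSS. 15 min preincubation plus 30 min after DTT, room temperature. Ex/Em 525/598 nm; 4-parameter Hill fit against DMSO and 10 uM DA3003.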

Chain of Metallo-beta-lactamase type 2 (Klebsiella pneumoniae) (C7C422 whole entry, looked up): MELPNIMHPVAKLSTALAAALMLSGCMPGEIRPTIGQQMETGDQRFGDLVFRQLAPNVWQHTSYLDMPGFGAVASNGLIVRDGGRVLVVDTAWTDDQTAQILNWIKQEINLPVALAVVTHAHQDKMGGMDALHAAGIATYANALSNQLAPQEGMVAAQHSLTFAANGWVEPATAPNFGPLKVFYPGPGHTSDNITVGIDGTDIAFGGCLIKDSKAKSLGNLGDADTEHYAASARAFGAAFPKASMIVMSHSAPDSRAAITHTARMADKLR
Chain of Glutathione peroxidase 1 (Homo sapiens) (P07203 whole entry, looked up): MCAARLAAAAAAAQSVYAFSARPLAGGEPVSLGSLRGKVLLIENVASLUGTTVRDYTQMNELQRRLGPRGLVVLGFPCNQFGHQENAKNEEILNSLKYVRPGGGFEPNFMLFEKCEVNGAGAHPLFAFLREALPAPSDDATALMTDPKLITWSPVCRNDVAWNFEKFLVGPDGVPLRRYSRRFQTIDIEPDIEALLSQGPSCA
Chain of Phospholipid hydroperoxide glutathione peroxidase GPX4 (Homo sapiens) (P36969 whole entry, looked up): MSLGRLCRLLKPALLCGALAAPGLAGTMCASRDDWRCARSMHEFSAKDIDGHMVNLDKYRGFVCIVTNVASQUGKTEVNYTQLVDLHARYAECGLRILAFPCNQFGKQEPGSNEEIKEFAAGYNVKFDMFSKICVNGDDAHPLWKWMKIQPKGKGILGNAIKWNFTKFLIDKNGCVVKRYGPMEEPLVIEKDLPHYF

As to `CN1C2CCC1CC(OC(=O)C(CO)c1ccccc1)C2` (configuration not stated), the outcome in [1] was inactive. Moreover, the Potency entry in experiment [2], in experiment [3], in [4], in experiment [5], in experiment [6] and in [7] was “inactive” throughout. In addition, the Potency result in experiment [8], in experiment [9], in [10], in experiment [11] and in [12] was “inactive” throughout.

As to `CS(=O)(=O)Nc1ccc([N+](=O)[O-])cc1Oc1ccccc1`, in [1], the outcome was inactive. Also, the Potency entry in [2], in [3], in experiment [4], in experiment [5], in [6] and in experiment [7] was “inactive” throughout. Moreover, the Potency result in [10], in experiment [11] and in [12] was “inactive” throughout. The Potency in [8] was 11.8 µM (active).

As for `COc1ccccc1N1CCN(CC(O)COc2cccc3ccccc23)CC1` (configuration not stated), the result in [1] was inactive. Moreover, the Potency result in experiment [2], in experiment [3], in experiment [4], in experiment [5], in experiment [6] and in experiment [7] was “inactive” throughout. Also, the Potency result in experiment [10] and in experiment [11] was “inactive” each time. Moreover, in experiment [8], the Potency was 9.35 µM (active).

Turning to `COc1cc2c(c(OC)c1OC)-c1ccc(OC)c(=O)cc1[C@@H](NC(C)=O)CC2`, in [1], the result was inactive. Besides, the Potency entry in experiment [2], in [3], in experiment [4], in experiment [6], in experiment [7] and in experiment [9] was “inactive” each time. For the same compound, the Potency entry in [10] and in experiment [11] was “inactive” each time. Moreover, in experiment [13], the Potency is 0.0033 µM (active).

In the case of `Nc1ccn([C@H]2CC[C@@H](CO)O2)c(=O)n1`, the compound was called inactive in [1]. For the same compound, the Potency result in [2], in experiment [3], in experiment [4], in experiment [5], in experiment [7] and in experiment [8] was “inactive” in each case. The Potency result in experiment [9], in [10], in experiment [11] and in experiment [13] was “inactive” each time.

For the compound `CC(C(=O)O)c1cccc(C(=O)c2ccccc2)c1` (configuration not stated), the compound was called inactive in experiment [1]. The Potency result in experiment [2], in [3], in experiment [4], in [7] and in [11] was “inactive” throughout. The results for the Potency in experiment [5] and in [12] were 20.9 µM (active) and 18.7 µM (active), respectively.

As to `CNCCCC12CCC(c3ccccc31)c1ccccc12`, the compound was called inactive in experiment [1], in [14], in experiment [15], in experiment [16] and in experiment [17]. The Potency result in experiment [2] and in [3] was “inactive” each time. Also, the Potency in [4] is 20.9 µM (active); in experiment [5] it was 18.7 µM (active); in experiment [7], 23.5 µM (active); in experiment [8], 20.9 µM (active); in experiment [10], 26.4 µM (active); in experiment [11] it was 20.9 µM (active). Further, the Potency in [12] was 26.4 µM (active).

For the compound `OCCN1CCN(CCCN2c3ccccc3Sc3ccc(C(F)(F)F)cc32)CC1`, the result in experiment [1] was inactive. The Potency result in experiment [3] is “inactive”. The Potency in [4] is 23.5 µM (active); in [5], 18.7 µM (active); in [7] it was 18.7 µM (active); in experiment [8], 18.7 µM (active); in [10] it was 18.7 µM (active); in experiment [11] it was 20.9 µM (active).

In the case of `CC(C)NCC(O)COc1ccc(CCOCC2CC2)cc1` (configuration not stated), the compound was classed as inactive in experiment [1]. Also, the Potency entry in experiment [3], in experiment [4], in experiment [5], in experiment [10], in [11] and in experiment [13] was “inactive” in each case. Besides, in experiment [12], the Potency entry is “inactive”.
